Source: PubChem BioAssay AID1671194 (National Center for Advancing Translational Sciences (NCATS), 2021)
Hit rate of the full screen: of about 140,000 compounds, about 240 (0.17%) were called active. Entries that show only a call come without a potency. Another 9% or so got no clear call; they are omitted. Calls follow the shape of the dose curve; as a rule, active = well fitted inhibition curve with a large enough effect; inconclusive = small, poorly fitted or top-dose-only effect; inactive = no such curve, though single readings can be large or run the other way. The sample as a whole holds a higher share of actives than the screen did.

test: Primary qHTS assay for inhibitors of alpha-synuclein gene (SNCA) expression; details: HEK-293 SNCA-luciferase knock-in, luminescence, 24 h; series mostly up to 57.2 µM; also: nearly all actives have a fitted effect of over 45% in size
Potency is read from the fitted curve at half-maximal effect.

Compound	Potency
Cc1nn2c(c1-c1ccccc1-c1ccccc1)N(C(=O)CN1CCOCC1)CCC2	inactive
COc1cccc(-c2ccnc3nc(Cc4cc(F)cc(F)c4)nn23)c1	inactive
COCCNC(=O)c1nc2sccn2c1-c1cccc(OC)c1	inactive
O=[S+]([O-])(c1ccccc1)N1CC2(CCCCN2Cc2cccnc2)Cc2ccccc21 (stereo not drawn)	inactive
CN1C(=O)[C@@H]2C[C@@H](O)CN2C2(CN(Cc3ccoc3)C2)C1=O	inactive
Cc1ccc(S(=O)(=O)N2CCC3(CC2)C(=O)N(CC(=O)NC(C)C)CN3c2ccccc2)cc1	inactive
O=C(C1CCC(Cn2c(=O)c3sccc3n(Cc3ccccc3F)c2=O)CC1)N1CCCCC1 (stereo not drawn)	25.1 µM (active)
CCn1ccc(C(=O)N2CCC(C3CCN(C(C)=O)CC3)C2)n1 (stereo not drawn)	inactive
COc1cccc([S+](=O)([O-])N2CCC3(CC(c4cccnc4)=NO3)C2)c1 (stereo not drawn)	inactive
C[C@H](C(=O)N1Cc2ccccc2CC2(CCN(Cc3ccncc3)CC2)C1)c1ccccc1	inactive
O=C(c1ccccc1C1CCNC1)N1CCN(C/C=C/c2ccccc2)CC1 (stereo not drawn)	inactive
O=C(C1CCCN(Cc2cccc(-c3ccc(F)cc3F)c2)C1)N1CCN(Cc2ccccc2)CC1 (stereo not drawn)	inactive
CC(C)NC(=O)C1CCC(Cn2c(=O)c3sccc3n(Cc3ccc(F)cc3)c2=O)CC1 (stereo not drawn)	inactive
COCC(=O)N1CCCC(C(=O)N2CCC3(CC2)CC(=O)Nc2ccccc2O3)C1 (stereo not drawn)	inactive
CCS(=O)(=O)NCC1(COc2ccc(C(F)(F)F)cn2)C[C@@H](O)[C@@H](O)C1 (stereo partly drawn)	inactive
Cc1ccc(C(=O)N2CCCN(C(=O)C3CC3)c3ccccc32)cc1F	inactive
COc1ccc(Cc2nnc3ccc(C(=O)NCCc4ccc(F)cc4)cn23)cc1	inactive
CCCNC(=O)C1CCC(Cn2c(=O)c3sccc3n(Cc3ccccc3F)c2=O)CC1 (stereo not drawn)	inactive
COc1ccc(CC2CCOC3(CCN(C(=O)NCC(C)C)CC3)C2)cc1 (stereo not drawn)	inactive
COCCCn1c(C)cnc1CC1CCN(C(=O)CC2CCCCC2)CC1	inactive
COc1cccc(C(=O)N2CCCC(C(=O)N3CCC(c4nc5ccncc5[nH]4)C3)C2)c1 (stereo not drawn)	inactive
O=C(c1cccs1)N1CC[C@H](c2nnc(Cc3c[nH]c4ccccc34)o2)C1	inactive
Cc1ccc2c(C(=O)N3CCCC(C#N)C3)cc(-c3cnn(C(C)C)c3)nc2c1 (stereo not drawn)	inactive
O=C(COc1ccc(F)cc1)NC1CCc2n[nH]c(=O)n2CC1 (stereo not drawn)	inactive
COc1ccc(-c2cc3nc4c(c(=O)n3[nH]2)CCN(C(=O)c2ccccc2C)C4)cc1	inactive
COc1cccc(-c2ccc(C(=O)N3CCC(C(=O)NCc4cccs4)CC3)cc2)c1	inactive
O=C(NCC1CC1)c1ccc2nnc(Cc3ccc(Cl)cc3)n2c1	inactive

Compound	Potency
c1cc(-c2nc3ccncc3[nH]2)ccn1	inactive
CC(=O)Nc1cccc(-c2cn(C)c(=O)n3cc(COc4ccnn4C)nc23)c1	inactive
O=C(c1cccs1)N1CCCCCC1CN1CCCC1 (stereo not drawn)	inactive
CC(C)(C)c1csc(NC(=O)c2ccc3c(c2)OCCN(C2CCC2)C3)n1	inactive
O=C(Cc1c[nH]c2ncc(-c3ccccc3F)cc12)N1CCOCC1	inactive
CNC(=O)[C@H]1C[C@H](Oc2ccccc2)CN1C(=O)CCn1nc(C)cc1C	inactive
O=C(NCC1Cn2cccc2CN1Cc1ccccc1)c1ccco1 (stereo not drawn)	inactive
COc1ccc(-c2ccc3c(n2)CN(CCOc2ccccc2)C(=O)CO3)cc1F	inactive
Cc1ccccc1C(=O)N1CCC2(CC1)CCN(Cc1cccs1)c1ccccc1O2	inactive
CC[C@H]1CN(C(=O)c2ccc(F)cc2)CC[C@H]1CC(=O)N[C@@H](CO)CC(C)C	inactive
Cc1nn2c(c1-c1ccccc1-c1ccccc1)N(CC1CC1)CCC2	2.51 µM (active)
O=C1CCN(S(=O)(=O)c2ccc3c(c2)CCC3)CCCC(c2nc(-c3cnccn3)no2)CCN1 (stereo not drawn)	inactive
Cc1nn2c(c1-c1ccccc1N1CCCC1)N(C(=O)c1ccc(Oc3ccccc3)cc1)CCC2	inactive
CCn1cc2nc(SCc3ccccc3Cl)n(CCc3ccccc3)c(=O)c2n1	14.1 µM (active)
Cc1noc([C@@H]2CN(CCCc3ccccc3)C[C@H]2CO)n1	inactive
CCc1nc2c(c(-c3ccc(O)cc3)n1)CCN(Cc1cccc(OC)c1)CC2	inactive
Cc1ccccc1NC(=O)c1cc2cn(C(C)C)cc2s1	inactive
N#Cc1ccc(CN2CCN(c3nccc(Cl)n3)C(=O)C2)cc1	inactive
N[C@@H]1CCN(Cc2cccc(Oc3ccc(F)cc3)c2)C[C@H]1O	inactive
O=C(c1ccccc1Cl)N1CCCN(c2cc(-c3ccc(F)cc3)[nH]n2)CC1	inactive
O=C(NC1CCCCC1)[C@H]1O[C@H](CCN2CCNCC2)CC[C@@H]1O	inactive
O=C(Nc1ccc([C@H]2OCC(=O)N(Cc3ccc(F)cc3)[C@@H]2CO)cc1)c1cccnc1	inactive
COCc1nnc(NC(=O)C2c3ccccc3C(=O)N(C3CCCC3)C23CCCC3)s1 (stereo not drawn)	inactive
COc1ccc(C(=O)N2CCCC2C(=O)N2CCCC2c2nc3ccncc3[nH]2)cc1 (stereo not drawn)	inactive
O=C(O)COc1ccc(-c2nccc3c2C(=O)N(Cc2ccccc2)CC(COc2cccc(C(F)(F)F)c2)O3)cc1 (stereo not drawn)	inactive
Cc1cn2nc(C(=O)Nc3ccc(F)cc3C)cc2c(N(C)Cc2ccccc2)n1	inactive
